Data reported in PubChem BioAssay (NCI).
Compounds without any hit were thinned out: in the full panel of roughly 83,000, 20% have a hit.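 Assay: single dose, 48 h. Readout: percent growth (0 = no net growth; negative = cell death). Active: <10.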 The source made the active and inactive calls.

How the values were obtained:
Assay in all cases: NCI-60 one-dose screen, 48 h (100 = growth as untreated, 0 = no growth, -100 = all killed)
SK-MEL-2 melanoma = conditions: 10 µM unless noted
EKVX NSCLC = conditions: 10 µM unless noted
SN12C renal = conditions: 10 µM unless noted
UO-31 renal = conditions: 10 µM unless noted
TK-10 renal = conditions: 10 µM unless noted
ACHN renal = conditions: 10 µM unless noted
CAKI-1 renal = conditions: 10 µM unless noted
A498 renal = conditions: 10 µM unless noted
CCRF-CEM leukemia = conditions: 10 µM unless noted
MOLT-4 leukemia = conditions: 10 µM unless noted
SR leukemia = conditions: 10 µM unless noted
RPMI-8226 leukemia = conditions: 10 µM unless noted
OVCAR-8 ovarian = conditions: 10 µM unless noted
OVCAR-5 ovarian = conditions: 10 µM unless noted
OVCAR-4 ovarian = conditions: 10 µM
SK-OV-3 ovarian = conditions: 10 µM unless noted
IGROV1 ovarian = conditions: 10 µM unless noted
OVCAR-3 ovarian = conditions: 10 µM unless noted
HS 578T breast = conditions: 10 µM unless noted
NCI/ADR-RES ovarian = conditions: 10 µM unless noted

Measured: growth

Nc1cc(Cl)cc2cccnc12
inactive: SK-MEL-2 melanoma 119% | EKVX NSCLC 102% | SN12C renal 91.1% | UO-31 renal 67.9% | TK-10 renal 109% | ACHN renal 102% | CAKI-1 renal 101% | A498 renal 116% | CCRF-CEM leukemia 55.7% | MOLT-4 leukemia 77.8% | SR leukemia 94% | RPMI-8226 leukemia 92.9% | OVCAR-8 ovarian 111% | OVCAR-5 ovarian 101% | OVCAR-4 ovarian 117% | SK-OV-3 ovarian 95% | IGROV1 ovarian 126% | OVCAR-3 ovarian 119% | HS 578T breast 114% | NCI/ADR-RES ovarian 101%

CCOc1ccc(/C=C(\C#N)c2cc3ccccc3[nH]2)cc1
inactive: SK-MEL-2 melanoma 36.1% | EKVX NSCLC 72.5% | SN12C renal 62.7% | UO-31 renal 69.5% | TK-10 renal 79.3% | ACHN renal 81.8% | CAKI-1 renal 40.3% | A498 renal 56.9% | CCRF-CEM leukemia 63.4% | MOLT-4 leukemia 31.2% | SR leukemia 18.2% | RPMI-8226 leukemia 79.7% | OVCAR-8 ovarian 65.4% | OVCAR-5 ovarian 76.5% | OVCAR-4 ovarian 82.5% | SK-OV-3 ovarian 67.8% | IGROV1 ovarian 56% | OVCAR-3 ovarian 41.9% | HS 578T breast 66.4% | NCI/ADR-RES ovarian 26.1%

COC(=O)[C@H](CC(C)C)NC(=O)NC(=O)NC(=O)CI
active: UO-31 renal -76.3% | CAKI-1 renal -69.2% | CCRF-CEM leukemia -46.3% | MOLT-4 leukemia 4.18% | SR leukemia -51% | OVCAR-3 ovarian -74.1%
inactive: SK-MEL-2 melanoma 78.8% | EKVX NSCLC 94.8% | SN12C renal 76.5% | TK-10 renal 72.3% | ACHN renal 37% | A498 renal 82.8% | RPMI-8226 leukemia 61.6% | OVCAR-8 ovarian 73.3% | OVCAR-5 ovarian 86.9% | OVCAR-4 ovarian 59% | SK-OV-3 ovarian 92.4% | IGROV1 ovarian 62% | HS 578T breast 106% | NCI/ADR-RES ovarian 92.2%

COc1ncnc2c(-c3ccccc3)cn(COCc3ccccc3)c12
active: MOLT-4 leukemia 7.9%
inactive: SK-MEL-2 melanoma 34.5% | EKVX NSCLC 41.4% | SN12C renal 66.6% | UO-31 renal 44.2% | TK-10 renal 43.1% | ACHN renal 51% | CAKI-1 renal 64.3% | A498 renal 51.9% | CCRF-CEM leukemia 41.1% | SR leukemia 18.2% | RPMI-8226 leukemia 29.2% | OVCAR-8 ovarian 26.6% | OVCAR-5 ovarian 110% | OVCAR-4 ovarian 54.4% | SK-OV-3 ovarian 82.7% | IGROV1 ovarian 71% | OVCAR-3 ovarian 62.8% | HS 578T breast 81.2%

CCCOc1ccc(-c2nc(-c3ccc(N)cc3)cs2)cc1
inactive: SK-MEL-2 melanoma 107% | EKVX NSCLC 95.6% | SN12C renal 95.2% | UO-31 renal 77.1% | TK-10 renal 125% | ACHN renal 97.1% | CAKI-1 renal 79.3% | A498 renal 215% | CCRF-CEM leukemia 85.6% | MOLT-4 leukemia 116% | SR leukemia 73.9% | RPMI-8226 leukemia 96.6% | OVCAR-8 ovarian 87% | OVCAR-5 ovarian 108% | OVCAR-4 ovarian 100% | SK-OV-3 ovarian 105% | IGROV1 ovarian 94.8% | OVCAR-3 ovarian 145% | HS 578T breast 130% | NCI/ADR-RES ovarian 97.9%

O=C(CSc1nc2ccc([N+](=O)[O-])cc2[nH]1)Nc1cccc(Cl)c1
inactive: EKVX NSCLC 16.7% | TK-10 renal 37.8% | ACHN renal 22.5% | CAKI-1 renal 17.6% | CCRF-CEM leukemia 16.4% | SR leukemia 12.7% | OVCAR-8 ovarian 18.7% | OVCAR-5 ovarian 61.4% | SK-OV-3 ovarian 29.4% | IGROV1 ovarian 37.9% | OVCAR-3 ovarian 19% | HS 578T breast 38.3% | NCI/ADR-RES ovarian 25.4%
active: SK-MEL-2 melanoma 7.44% | SN12C renal 6.25% | UO-31 renal 9.96% | A498 renal 5.48% | MOLT-4 leukemia 7.99% | RPMI-8226 leukemia -19.6% | OVCAR-4 ovarian 2.46%

O=C1COCCN1c1ccc(NCc2cn(Cc3ccccc3)c3ccccc23)cc1
active: CAKI-1 renal -9.69% | A498 renal -88.4% | OVCAR-5 ovarian -23.8%
inactive: SK-MEL-2 melanoma 97.6% | EKVX NSCLC 94.4% | SN12C renal 96.2% | UO-31 renal 63% | TK-10 renal 12.3% | ACHN renal 101% | CCRF-CEM leukemia 96.4% | MOLT-4 leukemia 102% | SR leukemia 58.3% | RPMI-8226 leukemia 86.8% | OVCAR-8 ovarian 93.7% | OVCAR-4 ovarian 62.6% | SK-OV-3 ovarian 34.3% | IGROV1 ovarian 15.5% | OVCAR-3 ovarian 80.9% | HS 578T breast 89.4% | NCI/ADR-RES ovarian 101%

O=C(NCCO)c1cccnc1
inactive: SK-MEL-2 melanoma 81.8% | EKVX NSCLC 109% | SN12C renal 100% | UO-31 renal 85.2% | TK-10 renal 81% | ACHN renal 110% | CAKI-1 renal 98.3% | A498 renal 96.9% | CCRF-CEM leukemia 81.4% | MOLT-4 leukemia 107% | SR leukemia 103% | RPMI-8226 leukemia 95.4% | OVCAR-8 ovarian 102% | OVCAR-5 ovarian 103% | OVCAR-4 ovarian 110% | SK-OV-3 ovarian 97.4% | IGROV1 ovarian 100% | OVCAR-3 ovarian 111% | HS 578T breast 92.1% | NCI/ADR-RES ovarian 96.5%

NNC(=O)c1ccc(C(=O)NN)cc1
inactive: SK-MEL-2 melanoma 122% | EKVX NSCLC 101% | SN12C renal 109% | UO-31 renal 87.1% | TK-10 renal 105% | ACHN renal 111% | CAKI-1 renal 105% | A498 renal 70.2% | CCRF-CEM leukemia 94.4% | MOLT-4 leukemia 130% | SR leukemia 126% | RPMI-8226 leukemia 104% | OVCAR-8 ovarian 84.9% | OVCAR-5 ovarian 113% | OVCAR-4 ovarian 127% | SK-OV-3 ovarian 119% | IGROV1 ovarian 116% | OVCAR-3 ovarian 112% | HS 578T breast 97.9% | NCI/ADR-RES ovarian 104%

COc1ccc(C(=O)CSc2nccc(Nc3ccc(C(=O)O)cc3)n2)cc1
inactive: SK-MEL-2 melanoma 103% | EKVX NSCLC 103% | SN12C renal 99.3% | UO-31 renal 82% | TK-10 renal 103% | ACHN renal 101% | CAKI-1 renal 97.7% | A498 renal 106% | CCRF-CEM leukemia 105% | MOLT-4 leukemia 106% | SR leukemia 91.4% | RPMI-8226 leukemia 109% | OVCAR-8 ovarian 94.8% | OVCAR-5 ovarian 103% | OVCAR-4 ovarian 108% | SK-OV-3 ovarian 99.1% | IGROV1 ovarian 91.8% | OVCAR-3 ovarian 100% | HS 578T breast 84.4% | NCI/ADR-RES ovarian 103%

Cc1cc(C)c(-c2cc(O)c(-c3c(C)cc(C)cc3C)cc2O)c(C)c1
active: A498 renal 5.72% | SK-OV-3 ovarian 4.25% | OVCAR-3 ovarian -25.7%
inactive: SK-MEL-2 melanoma 66% | EKVX NSCLC 53.9% | SN12C renal 65.5% | UO-31 renal 62.1% | TK-10 renal 56.3% | ACHN renal 38.3% | CAKI-1 renal 40.4% | CCRF-CEM leukemia 18.5% | MOLT-4 leukemia 47.9% | SR leukemia 19.9% | RPMI-8226 leukemia 42.3% | OVCAR-8 ovarian 49.4% | OVCAR-5 ovarian 50.7% | OVCAR-4 ovarian 58.9% | IGROV1 ovarian 70.3% | HS 578T breast 11.9% | NCI/ADR-RES ovarian 57.9%

O=C1COCCN1c1ccc(NCc2cn(Cc3ccc(F)cc3)c3ccccc23)cc1
active: TK-10 renal -32.3% | CAKI-1 renal -37.8% | A498 renal -91.7% | OVCAR-5 ovarian -40.3% | OVCAR-4 ovarian -6.07% | IGROV1 ovarian -18.9% | OVCAR-3 ovarian 3.96%
inactive: SK-MEL-2 melanoma 56.7% | EKVX NSCLC 91% | SN12C renal 64.3% | UO-31 renal 40.6% | ACHN renal 61.6% | CCRF-CEM leukemia 92.9% | MOLT-4 leukemia 102% | SR leukemia 94.4% | RPMI-8226 leukemia 41.7% | OVCAR-8 ovarian 70.5% | SK-OV-3 ovarian 20.3% | HS 578T breast 72% | NCI/ADR-RES ovarian 72.1%

CCN=Cc1c(O)c(O)c(C(C)C)c2cc(C)c(-c3c(C)cc4c(C(C)C)c(O)c(O)c(C=NCC)c4c3O)c(O)c12
inactive: SK-MEL-2 melanoma 51.4% | EKVX NSCLC 30.5% | SN12C renal 54.9% | UO-31 renal 39.2% | TK-10 renal 43.5% | ACHN renal 24.4% | CAKI-1 renal 73.3% | A498 renal 69.5% | CCRF-CEM leukemia 20.1% | MOLT-4 leukemia 32.8% | SR leukemia 27% | RPMI-8226 leukemia 34.8% | OVCAR-8 ovarian 39.2% | OVCAR-5 ovarian 63.4% | OVCAR-4 ovarian 31.7% | SK-OV-3 ovarian 63.4% | IGROV1 ovarian 46.8% | OVCAR-3 ovarian 32.5% | HS 578T breast 57.8% | NCI/ADR-RES ovarian 47.9%

Cc1ccc(S(=O)(=O)NCCCNc2nccc(-c3c(-c4cccc(F)c4)nc4occn34)n2)cc1
inactive: SK-MEL-2 melanoma 87.8% | EKVX NSCLC 78.7% | SN12C renal 70.1% | UO-31 renal 43.6% | TK-10 renal 79.8% | ACHN renal 80.9% | CAKI-1 renal 53.4% | A498 renal 57.5% | CCRF-CEM leukemia 42.2% | MOLT-4 leukemia 27% | SR leukemia 87.9% | RPMI-8226 leukemia 54.8% | OVCAR-8 ovarian 65% | OVCAR-5 ovarian 96.5% | OVCAR-4 ovarian 73.4% | SK-OV-3 ovarian 68.3% | IGROV1 ovarian 48.1% | OVCAR-3 ovarian 89.7% | HS 578T breast 68% | NCI/ADR-RES ovarian 85%

Cc1ccc2c(c1)/C(=N\N=C/c1cn(C(C)C)c3ccccc13)C(=O)N2
active: CCRF-CEM leukemia 6.69% | MOLT-4 leukemia -10% | SR leukemia -9.77% | RPMI-8226 leukemia 0.866% | OVCAR-3 ovarian -2.36%
inactive: SK-MEL-2 melanoma 81.2% | EKVX NSCLC 61.9% | SN12C renal 56.4% | UO-31 renal 57.8% | TK-10 renal 81.4% | ACHN renal 55.4% | CAKI-1 renal 64.4% | A498 renal 86.1% | OVCAR-8 ovarian 54.5% | OVCAR-5 ovarian 70.2% | OVCAR-4 ovarian 37.7% | SK-OV-3 ovarian 89.2% | IGROV1 ovarian 48.1% | HS 578T breast 73.9% | NCI/ADR-RES ovarian 79%

CC(C)C1=NOC(=O)C1=Cc1cn(-c2ccccc2)nc1-c1ccccc1
inactive: SK-MEL-2 melanoma 99.2% | EKVX NSCLC 99.3% | SN12C renal 79.2% | UO-31 renal 70.2% | TK-10 renal 82.3% | ACHN renal 84.5% | CAKI-1 renal 57.7% | A498 renal 93.6% | OVCAR-8 ovarian 59.8% | OVCAR-5 ovarian 102% | OVCAR-4 ovarian 95.4% | SK-OV-3 ovarian 112% | IGROV1 ovarian 67.5% | OVCAR-3 ovarian 88.4% | HS 578T breast 64% | NCI/ADR-RES ovarian 94.6%
active: CCRF-CEM leukemia 8.48% | MOLT-4 leukemia 7.72% | SR leukemia -26.9% | RPMI-8226 leukemia -16.2%
